Screening data from PubChem.
A selection: hits, their analogues and other compounds. The true share with any hit is near 1.1%.
PI4K2A inh: PI4K2A (human) kinase inhibition. Q9BTU6. purified PI4K2A, ADP-Glo luminescence, 1 h; stronger effect = lower value. activity change, negative = inhibition, % at 76.9 µM. hit rate 0.13% among 420,000. AID 1346378; in the data active = activity change below about -50%; inconclusive = mostly about -30% to -49%
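In this quantitative HTS, ADP production by PI4K2A was quantified luminescently after 1 h at ambient temperature; 100 microM adenosine served as plate-quality control.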
TrxR1 substrate: is turned over as a substrate by rat TrxR1; O89049; purified TrxR1 substrate turnover, NADPH consumption readout; Potency, µM (top dose mostly 114 µM); hit rate 0.01% among 390,000; also: nearly all actives have a fitted effect of over 50% in size
Target sequence (O89049 whole entry, looked up): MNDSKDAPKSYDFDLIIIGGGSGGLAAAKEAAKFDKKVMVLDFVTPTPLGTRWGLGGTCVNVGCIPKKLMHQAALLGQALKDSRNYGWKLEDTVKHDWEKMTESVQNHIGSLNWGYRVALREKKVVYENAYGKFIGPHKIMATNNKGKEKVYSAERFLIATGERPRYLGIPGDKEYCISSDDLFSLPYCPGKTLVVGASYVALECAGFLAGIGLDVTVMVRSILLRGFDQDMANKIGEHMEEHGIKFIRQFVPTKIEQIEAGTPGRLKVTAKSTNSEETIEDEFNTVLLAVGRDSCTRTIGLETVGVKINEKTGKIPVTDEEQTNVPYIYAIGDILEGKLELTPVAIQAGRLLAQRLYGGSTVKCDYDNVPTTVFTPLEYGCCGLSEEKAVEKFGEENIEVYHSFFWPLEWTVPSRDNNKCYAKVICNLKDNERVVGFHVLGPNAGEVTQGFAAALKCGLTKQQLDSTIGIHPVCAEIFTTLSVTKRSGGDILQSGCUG
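Rat TrxR1, dispensed at 90 nM, was prereduced with 400 uM NADPH (final) for 5 min at ~22 deg C, then incubated with compound 15 min before 400 uM selenite. A first-read NADPH fluorescence drop versus no-compound background flagged substrates.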
GALK inh: inhibitors of human galactokinase; P51570; Potency, µM (series often up to 57.5 µM), usual class: inhibitors; Purified GALK, Kinase-Glo residual ATP luminescence; hit rate 0.007% among 270,000
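GALK at 5 nM final was combined with compound, 35 uM ATP and 100 uM galactose in HEPES pH8.0 with MgCl2 and DTT. The reaction ran one hour at room temperature before luminescent ATP detection.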
rTrxR1 inhibitor: inhibitors of rat thioredoxin reductase 1; recombinant rTrxR1, NADPH fluorescence consumption, selenite substrate; Potency, µM (titrated, usually from 114 µM), most hits filed as inhibitors; O89049; hit rate 1% among 390,000; AID 588453; also: nearly all actives have a fitted effect of over 65% in size
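Rat TrxR1 (90 nM in the dispensed reagent) was pre-reduced with 400 uM NADPH for 5 min at room temperature, then incubated with compound for 15 min. After 400 uM selenite was added, NADPH fluorescence (Ex 340/Em 450 nm) was followed for 8 min.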
Large screens that a line does not name were inactive. Unless noted, calls follow the shape of the dose curve; as a rule, active = well fitted curve in the direction sought with a large enough effect; inconclusive = small, poorly fitted or top-dose-only effect, or another doubt; inactive = no such curve, though single readings can be large; an effect the other way counts as inactive or inconclusive.

COc1ccc2nc3cccc(OC)c3nc2c1	none
CCN1CCOC(=O)C1CC(=O)Nc1cc(C)cc(C)c1 (stereo not given)	rTrxR1 inhibitor 11µM (no result: GALK inh)
Cc1ccc(/C=C/C(=O)OCC(=O)NCCc2ccc(S(N)(=O)=O)cc2)o1	none (no result: GALK inh)
COc1ccc(CNC(=O)CCS(=O)(=O)c2ccc(Br)cc2)cc1	none
COCCOCC(OC)OC	none (no result: TrxR1 substrate, GALK inh, rTrxR1 inhibitor)
Cn1ccsc1=NC(=O)c1ccc(S(C)(=O)=O)c([N+](=O)[O-])c1	rTrxR1 inhibitor 56µM
Cc1nc(C2CCCCC2)c(-c2ccc(S(N)(=O)=O)c(F)c2)o1	none (no result: TrxR1 substrate, GALK inh, rTrxR1 inhibitor)
CC(=O)O[C@H]1CC(C)(C)C(=C=C/C(C)=C/C=C/C(C)=C/C=C/C=C(C)/C=C/C=C(\C)C(=O)C[C@@]23O[C@]2(C)C[C@@H](O)CC3(C)C)[C@](C)(O)C1	rTrxR1 inhibitor 35µM
Cc1ccc(C(=O)OCn2ncc(Cl)c(Cl)c2=O)cc1	rTrxR1 inhibitor 12.6µM
O=C(NCCO)Nc1ccc2nc(-c3ccco3)c(-c3ccco3)nc2c1	none (no result: PI4K2A inh, TrxR1 substrate, rTrxR1 inhibitor)
CC(=C/C(=O)O)/C=C/c1ccco1	rTrxR1 inhibitor 28µM (no result: GALK inh)
CCNC(=O)c1nn(-c2ccccc2C)nc1CO	none (no result: GALK inh)
CN(C)c1ccc(/C=C/c2cc3ccccc3c[n+]2C)cc1	none (no result: PI4K2A inh, GALK inh)
Fc1ccc(-c2nc3nc4ccccc4nc3n2Cc2ccco2)cc1	rTrxR1 inhibitor inconclusive
CNc1ccccc(C(=O)/C=C/c2ccccc2OC)c1=O	rTrxR1 inhibitor 8.91µM (no result: GALK inh)
CC(C)(C)c1ccc(C(=O)O/N=C(\N)c2ccccn2)cc1	PI4K2A inh inconclusive
CC(C)NC(=O)CCN1C(=O)c2ccccc2Sc2ncccc21	none (no result: GALK inh)
CCC(NC(=O)NCc1ccccc1)(C(F)(F)F)C(F)(F)F	none
CCCCSCCCNC(=O)c1cn(CC)c2ccc(S(=O)(=O)N(C)C3CCCCC3)cc2c1=O	none (no result: GALK inh)
N#C/C(=C\c1ccc(F)c(Br)c1)C(=O)NC1CC1	none
CNC(=O)c1c(I)c(NC(C)=O)c(I)c(C(=O)O)c1I	none (no result: TrxR1 substrate, GALK inh, rTrxR1 inhibitor)
Cc1cc(CNC(=O)CC2C(=O)NCCN2Cc2ccccc2C(F)(F)F)on1 (stereo not given)	rTrxR1 inhibitor inconclusive
COc1ccc(-n2c(SCC(=O)Nc3cc(C)on3)nc3c(c2=O)SC(C)C3)cc1 (stereo not given)	none (no result: TrxR1 substrate, GALK inh, rTrxR1 inhibitor)
COc1ccc(C(=O)NCCS(=O)(=O)NCc2ccc(C)cc2)cc1	none (no result: GALK inh)
Cc1cccc(CS(=O)(=O)c2ncc(Cl)c(C(=O)Nc3nc4ccc(F)cc4s3)n2)c1	rTrxR1 inhibitor 3.2µM (no result: GALK inh)
CCOc1ccc(-c2nnc(SCC(=O)NCc3ccc(Cl)cc3)o2)cc1	rTrxR1 inhibitor 50µM (no result: GALK inh)
Cc1ccc(S(=O)(=O)/C=C/C#N)cc1	rTrxR1 inhibitor 0.95µM (no result: GALK inh)
CNC(=O)c1ccc2nc(-c3ccco3)c(-c3ccco3)nc2c1	rTrxR1 inhibitor 3.98µM (no result: PI4K2A inh, GALK inh)
Cc1ccc(-c2nc3c(c(=O)[nH]c(=O)n3Cc3ccccc3)n2C)o1	rTrxR1 inhibitor 32µM
CN(C)CCC(=O)c1cccc(Br)c1	rTrxR1 inhibitor 0.316µM
CCN1CCOC(=O)C1CC(=O)Nc1cc(Cl)ccc1OC (stereo not given)	rTrxR1 inhibitor 11µM (no result: GALK inh)
COc1ccccc1OCC(=O)N/N=C/C=C/c1ccc([N+](=O)[O-])o1	rTrxR1 inhibitor 7.1µM
Cc1ccc(CNC(=O)CSc2ccsc2[N+](=O)[O-])cc1	rTrxR1 inhibitor 50µM
CCn1c(SCC(=O)NCc2ccco2)nnc1-c1cccc(N(C)C)c1	none (no result: PI4K2A inh, GALK inh)
CN(C)CCC(=O)c1ccc(F)cc1	rTrxR1 inhibitor 1.12µM
CCN(CC)CCC=C(c1cccs1)c1cccs1	rTrxR1 inhibitor 22µM (no result: GALK inh)
CC(C)(C)c1ccc(S(=O)(=O)c2cnc(SCC(=O)Nc3ccc4c(c3)OCCO4)[nH]c2=O)cc1	none (no result: GALK inh)
CC(=O)n1cc(N(C(=O)CCl)c2ccc([N+](=O)[O-])cc2)c2ccccc21	rTrxR1 inhibitor 1.1µM
O=C(NC1CCCC1)c1ccc(CS(=O)Cc2ccccc2Cl)o1 (stereo not given)	rTrxR1 inhibitor 50µM
COc1cccc(-c2cn3c(n2)sc2cc(C(=O)NCc4ccccc4F)ccc23)c1	none (no result: GALK inh)
COc1ccc(NC(=O)NC(C)(C(F)(F)F)C(F)(F)F)cc1	none (no result: GALK inh)
CCN(c1ccc(C)cc1)S(=O)(=O)c1nnc(NC(=O)c2ccco2)s1	rTrxR1 inhibitor 56µM
COc1ccc(CN2c3c(Br)cccc3C(=O)CS2(=O)=O)cc1	none (no result: GALK inh)
Oc1cc2c(cc1C(c1ccc(Cl)c(Cl)c1)N1CCCC1)OCO2 (stereo not given)	rTrxR1 inhibitor 3.55µM
O=[N+]([O-])c1c(NCCO)cc(N2CCCCCC2)c2nonc12	none
O=C(CCN1C(=O)c2ccccc2Sc2ncccc21)Nc1ccc(F)cc1	rTrxR1 inhibitor 7.1µM (no result: GALK inh)
O=C(Nc1ccccc1F)c1nc(S(=O)(=O)Cc2ccccc2F)ncc1Cl	rTrxR1 inhibitor 1.6µM (no result: GALK inh)
Cc1ccc(CCNC(=O)C2CCC(=O)N(Cc3ccccc3F)C2)o1 (stereo not given)	rTrxR1 inhibitor 56µM
CCc1oc(C(=O)O)cc1CN(CC)CC	none
CC(=O)Oc1ccc2nonc2c1OC(C)=O	TrxR1 substrate 20µM, rTrxR1 inhibitor inconclusive (no result: PI4K2A inh, GALK inh)
CCN=C1SC(CC(=O)NCc2ccccc2)C(=O)N1CC (stereo not given)	none
COc1coc(C(O)C[N+](=O)[O-])cc1=O (stereo not given)	rTrxR1 inhibitor 50µM (no result: GALK inh)
CC(=O)N1CCc2cc(C(=O)CN3CCN(C(=O)c4ccco4)CC3)ccc21	rTrxR1 inhibitor 15.8µM
COc1ccc(C(=O)/C=C/Sc2nc3ccccc3o2)cc1	rTrxR1 inhibitor 1µM
N#C/C(=C\c1cc(Br)ccc1F)C(=O)NC1CC1	rTrxR1 inhibitor 20µM
CCOc1cc(C(Nc2cc(C)ccn2)c2ccc3cccnc3c2O)ccc1OC (stereo not given)	rTrxR1 inhibitor 1.3µM (no result: GALK inh)
COc1cc2c(NC3CCN(C)CC3)nc(N3CCCN(C)CC3)nc2cc1OCc1ccccc1	none (no result: PI4K2A inh, GALK inh)
CCOC(=O)c1ccc(NC(=O)Cn2ncc(Cl)c(Cl)c2=O)cc1	rTrxR1 inhibitor inconclusive
CCCn1nc([N+](=O)[O-])c(C(C#N)c2nc3ccccc3s2)c(Cl)c1=O (stereo not given)	rTrxR1 inhibitor 1.58µM
Cc1ccc(Cn2c(SCC(=O)NCc3ccccc3Cl)nc3ccsc3c2=O)cc1	none (no result: GALK inh)
Fc1cccc(Cn2ccc3ccc(-c4ccc5ccn(Cc6ccccc6)c5c4)cc32)c1	none (no result: TrxR1 substrate, GALK inh, rTrxR1 inhibitor)
